RGS4-Gao reg: modulates binding of RGS4 to human Galphao; 220,000 compounds, 0.33% hits; AID 1415; Multiplexed bead flow cytometry; actives lie on both sides; binding response (% of control), % at 10 µM; in the data active means binding response below about 49% or above about 150%; inactive means in between;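 further: fluorescent Galphao activated with aluminum fluoride binding bead-coupled RGS4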
Target sequence (P09471 whole entry, looked up): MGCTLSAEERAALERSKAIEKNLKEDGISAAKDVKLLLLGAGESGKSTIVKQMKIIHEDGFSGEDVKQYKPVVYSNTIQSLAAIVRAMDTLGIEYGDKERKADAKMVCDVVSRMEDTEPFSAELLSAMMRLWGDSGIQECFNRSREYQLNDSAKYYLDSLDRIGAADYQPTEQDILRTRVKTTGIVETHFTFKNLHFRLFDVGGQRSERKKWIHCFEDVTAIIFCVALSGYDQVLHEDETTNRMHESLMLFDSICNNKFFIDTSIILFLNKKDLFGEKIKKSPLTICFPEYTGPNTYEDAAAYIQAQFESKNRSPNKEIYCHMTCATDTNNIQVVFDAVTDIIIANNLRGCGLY
RGS8-Gao reg: regulators of human RGS8-Galphao interaction; 220,000 compounds, 0.34% hits; P09471; AID 1423; multiplexed bead flow cytometry, RGS8-Galphao binding; actives lie on both sides; response (percent of control binding), % at 10 µM; in the data active means response below about 60% or above about 140%; inactive means in between;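 further: Galphao activated as the GDP aluminium fluoride complex binding bead-coupled RGS8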
Avidin fluor: avidin bead compound fluorescence profile. Avidin beads, compound fluorescence 488/530 nm, flow cytometry; active compounds read high. fluorescence (KMESF) at 10 µM. 220,000 compounds, 0.38% hits. AID 1775; in the data active means fluorescence above about 47
GSH bead fluor: GSH bead compound fluorescence profile. fluorescence (KMESF) at 10 µM. GSH beads flow cytometry, compound fluorescence 488/530 nm; active compounds read high. 190,000 compounds, 0.25% hits; in the data active means fluorescence above about 89;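 further: glutathione beads carrying GST-tagged Bcl family fusion proteins plus one bare bead set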
RGS7-Gao: human RGS7-Galphao interaction regulation; P09471; Multiplexed bead flow cytometry, RGS7-Galphao binding; actives lie on both sides; binding response (% of control), % at 10 µM; 220,000 compounds, 0.35% hits; in the data active means binding response below about 49% or above about 150%; inconclusive means no clear call, values can overlap the other calls; inactive means in between;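 further: fluorescent Galphao held in activated GDP-AlF4 state binding bead-coupled RGS7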
RGS16-Gao: regulators of human RGS16-Galphao interaction; O15492+P09471; bead-based flow cytometry RGS16-Galphao binding, fluorescence; actives lie on both sides; binding response (% of control), % at 10 µM; 220,000 compounds, 0.38% hits; AID 1441; call rule not given here;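 further: Galphao activated by GDP with aluminum fluoride before binding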
Target sequence (O15492 whole entry, looked up): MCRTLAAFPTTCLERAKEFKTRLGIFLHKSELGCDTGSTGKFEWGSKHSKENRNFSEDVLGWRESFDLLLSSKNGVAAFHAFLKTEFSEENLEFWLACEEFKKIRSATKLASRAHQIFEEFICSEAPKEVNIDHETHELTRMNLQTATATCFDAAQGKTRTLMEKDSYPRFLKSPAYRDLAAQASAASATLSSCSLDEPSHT
Target sequence (P09471 whole entry, looked up): as the sequence (P09471 whole entry, looked up) above
Hits are given with their value; 0 = inactive; ? = inconclusive; - = no result shown; + = active, no number; [ ] = another dose, or the depositor's remark. Shown are actives, neighbours in structure and some others; about 1.2% of the full set was active somewhere.

SMILES	RGS4-Gao reg	RGS8-Gao reg	Avidin fluor	GSH bead fluor	RGS7-Gao	RGS16-Gao
Cc1cc(=O)oc2cc(OCC(=O)N3CCOCC3)ccc12	0	0	0	122	0	0
Cc1nn(CC#N)c(=O)n1-c1ccccc1	0	0	0	262	0	0
COc1ccccc1NC(=O)Nn1cnnc1	0	0	0	242	0	0
O=C(c1ccc(Cn2cc(Br)cn2)o1)N1N=C(C(F)F)CC1(O)C(F)F (stereo not given)	150[activator]	0	66	0	0	0
OC(CSc1c(Cl)cccc1Cl)CN1CCN(c2ccccc2F)CC1 (stereo not given)	0	0	0	0	0	0
COc1cc2c(cc1OC)CN(C(=O)c1cccc([N+](=O)[O-])c1)CC2	0	0	0	-	?	0
O=C(N/N=C/c1ccc(OCCCF)cc1)c1ccc(C(F)(F)F)cc1	0	0	0	0	0	0
OC(CSc1ccccc1Cl)CN1CCN(c2ccccc2F)CC1 (stereo not given)	0	0	89	0	0	0
Cc1ccc(S(=O)(=O)NC(=O)NCc2ccccc2)cc1	0	0	0	0	0	0
Cc1cccc(C(=O)N[C@H](C(=O)Nc2cccc(S(=O)(=O)N3CCCC3)c2)C(C)C)c1	0	0	0	-	?	0
O=c1c2ccccc2c(/C=N/NS(=O)(=O)c2ccccc2)c(O)n1-c1ccccn1	0	0	0	0	0	0
O=C(Nc1ccc(Br)cn1)C1CCCN1S(=O)(=O)c1ccccc1 (stereo not given)	0	0	0	0	0	0
CCN1/C(=C/C=C/c2oc3ccc(-c4ccccc4)cc3[n+]2CC)Oc2ccc(-c3ccccc3)cc21	+[activator]	300[activator]	994	640	+[activator]	+[activator]
Cc1cc(C)c(C#N)c(SCC(=O)Nc2ccccc2C)n1	0	0	0	0	0	0
O=C(COC(=O)c1ccccc1Oc1ccccc1)NC1CCS(=O)(=O)C1 (stereo not given)	0	0	48	0	0	0
Cn1c(=O)c2c(nc(NCCCO)n2CCc2ccccc2)n(C)c1=O	0	0	50	0	0	0
Cn1c(=O)c2ncn(CC(=O)N/N=C/c3ccco3)c2n(C)c1=O	0	0	0	0	0	0
Cc1nnc(NC2=NCCC2)o1	0	0	95	0	0	0
CCOC(=O)C(CSCC(=O)c1ccc(Br)cc1)NC(=O)OC(C)(C)C (stereo not given)	0	0	0	0	0	0
c1csc(CSc2nc3ccccc3s2)c1	0	0	0	276	0	0
O=C(COC(=O)c1ccc(S(=O)(=O)NCc2ccco2)cc1)NC1CCCCC1	0	0	0	268	0	0
CCOCCCNCc1c(Cl)cccc1Cl	0	0	60	0	0	0
CC1CC(=O)N(c2ccc(Br)cc2)C(=O)C1	0	0	0	-	?	0
C=CCc1cccc2cc(C(=O)NNC(=O)CC#N)c(=O)oc12	0	0	0	-	?	0
CCOC(=O)c1cc(C)n(-c2ccccc2)c1C	0	0	0	-	?	0
SMILES	RGS4-Gao reg	RGS8-Gao reg	Avidin fluor	GSH bead fluor	RGS7-Gao	RGS16-Gao
Cc1ccccc1NCC(=O)N/N=C\C=C\c1cccc([N+](=O)[O-])c1	0	0	0	0	0	0
CCN1C(=O)/C(=C2/Sc3ccccc3N2CC)S/C1=N\c1ncn[nH]1	0	0	0	0	0	0
Cc1ccc(S(=O)(=O)NC(=O)NCc2ccccn2)cc1	0	0	0	256	0	0
COc1ccc(S(=O)(=O)Nc2nnc(Cc3ccc(OC)c(OC)c3)s2)cc1	0	0	0	0	0	0
COc1cccc(CSc2nnc(C(F)(F)F)n2Cc2ccc(F)cc2)c1	20	12	0	0	12	0.4
O=C(Cn1c(-c2cscn2)nc2ccccc21)Nc1ccccc1F	0	0	50	0	0	0
C/C(=N\Nc1ccc(C(=O)O)cc1)c1ccc2c(c1)Nc1ccccc1S2	0	0	0	-	?	0
CC(=O)NNc1ncnc2c1cnn2-c1ccc(C)c(Cl)c1	0	0	0	0	0	0
N#Cc1ccc(C(=O)OCC(=O)Nc2ccc(S(N)(=O)=O)cc2)cc1	0	0	0	-	?	0
O=C(O[C@@H]1Cc2c(O)cc(O)cc2O[C@@H]1c1cc(O)c(O)c(O)c1)c1cc(O)c(O)c(O)c1	48	56	0	0	32	0
O=C(C1CCN(S(=O)(=O)N2CCC3(CC2)OCCO3)CC1)N1CCC(Cc2ccccc2)CC1	387[activator]	0	233	0	298[activator]	526[activator]
FC(F)(F)c1ccc(-n2ccnc2)nc1	0	0	0	265	0	0
CCOC(=O)c1c(NC(=O)Cn2cnc([N+](=O)[O-])n2)sc2c1CCCC2	0	0	0	0	0	0
CC(=O)Nc1ccc(C(=O)OC2CCCCC2=O)cc1 (stereo not given)	0	0	0	280	0	0
N#Cc1ccc(Cl)cc1NC(=O)COC(=O)c1ccc2c(c1)OCCO2	0	0	66	0	0	0
COc1ccc(C(CC(=O)Nc2nccs2)n2cccc2)cc1 (stereo not given)	0	0	49	0	0	0
O=C(COC(=O)c1ccccc1)NCc1cccs1	0	0	0	0	0	0
Cc1ccc(-c2nn(-c3ccccc3)cc2/C=C2\SC(=S)N(CC(=O)O)C2=O)cc1	0	0	0	-	?	0
Cc1ccc(C(=O)OCC(=O)Nc2ccccc2Sc2ccccc2)cc1C	0	0	0	0	0	0
CC(NC(=O)c1cncc(Br)c1)c1ccc(S(N)(=O)=O)cc1 (stereo not given)	0	0	0	0	0	0
COc1cccc(NC(=O)N2CCOCC2)c1	0	0	0	0	0	0
O=S1(=O)N=C(N=Nc2c(O)[nH]c3ccccc23)c2ccccc21	12	17	0	0	12	4.8
COc1ccccc1NC(=O)Nc1ccnn1C1CCCCC1	0	0	0	266	0	0
COc1ccc(CC(C(=O)Nc2cccc(F)c2)c2nn[nH]n2)c(OC)c1 (stereo not given)	0	0	0	0	0	0
CC(C)CNC(=O)c1ccccc1NC(=O)c1ccc(CN2CCOCC2)cc1	0	0	48	0	0	0
COc1ccc(Cc2noc(COc3ccc(Cl)cc3)n2)cc1	0	0	0	92	0	0
CCOC(=O)C1CCCN(C(=O)c2cc(Nc3ccc(OC)cc3)nc3ccccc23)C1 (stereo not given)	0	0	51	0	0	0
CCCNC(=O)/C(=C/c1cn(S(=O)(=O)N(C)C)c2ccccc12)NC(=O)c1ccc(OC)cc1	0	0	0	0	0	0
O=C(O)c1ccccc1CSc1ccccn1	0	0	0	0	0	0
C[C@]12CCC3c4ccc(OCC(=O)O)cc4CCC3C1CCC2=O (stereo not given in full)	0	0	0	-	?	0

Screens as filed in PubChem.
